Sfp inh: inhibitors of Bacillus subtilis Sfp phosphopantetheinyl transferase | hit rate 3.5% among 310,000 | Biochemical Sfp PPTase activity, qHTS | Q9F4F7 | Potency, µM, inactives show largest response in the series, negative = inhibition, most hits filed as inhibitors;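 note: the enzyme is Sfp with the accession as filed and its product quenches rhodamine fluorescence; 0% = enzyme reaction without inhibitor and -100% = no enzyme wells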
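Sfp 15 nM + cpd, 15 min RT; start w/ rhodamine-CoA 5 uM, BHQ-2-YbbR 12.5 uM (final); 50 mM Hepes pH 7.6, 10 mM MgCl2, 0.01% NP-40, 0.01% BSA; read 525/598 nm at 0 and 30 min.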
PLK1 PBD block: blocks phosphopeptide binding to human PLK1 polo-box domain; Plk1 PBD binding of FITC phosphopeptide, fluorescence polarization; hit rate 2.8% among 360,000; Potency, µM, inactives show max response, negative = inhibition, actives largely listed as inhibitors; AID 720504; P53350; note: series mostly up to about 57 µM; % is set by controls: 0 for no effect and ±100 for the full control effect; nearly all actives have a fitted effect of over 65% in size
G9a block: inhibitors of human histone lysine methyltransferase G9a; Q96KQ7; G9a H3K9 monomethylation, AlphaScreen, 2 h; Potency, µM (doses to about 102 µM), for inactives: at the top dose activity, negative = inhibition, usual class: inhibitors; hit rate 8.8% among 350,000; AID 504332; note: % is set by controls: 0 for no effect and ±100 for the full control effect; nearly all actives have a fitted effect of over 75% in size
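Using a bead-based AlphaScreen, monomethylated H3K9 product from 2 h room-temperature reactions (G9a 20 nM, peptide 500 nM, SAM 20 uM) was detected with 0.5 ug/mL rabbit anti-H3K9me1 antibody.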
JMJD2A Tudor: blocks the human JMJD2A Tudor domain; O75164; AlphaScreen JMJD2A-Tudor / H3K4me3 peptide binding; Potency, µM (series often up to 114 µM), for the others: top-dose activity change, negative = inhibition, most hits filed as inhibitors; hit rate 4.4% among 390,000; note: % is set by controls: 0 for no effect and ±100 for the full control effect; nearly all actives have a fitted effect of over 50% in size
BAZ2B inh: inhibitors of human BAZ2B bromodomain; AlphaScreen BAZ2B-H3K14Ac peptide displacement; hit rate 4.4% among 360,000; Potency, µM (top dose mostly 114 µM), for inactives: at the highest dose activity change, negative = inhibition, most hits filed as inhibitors; note: % is set by controls: 0 for no effect and ±100 for the full control effect; nearly all actives have a fitted effect of over 60% in size
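BAZ2B 50 nM plus b-H3(5-23)K14Ac 50 nM, PBS pH 7.4/0.01% Tween-20, 30 min RT; compound added (max 110 uM), 30 min RT; streptavidin donor/Ni-chelate acceptor beads 10 ug/mL final, 20 min dark; AlphaScreen read.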
HP1b binding inh: HP1-beta chromodomain-methylated histone interaction inhibition. AID 540317. AlphaScreen HP1-beta / biotin-H3K9me3 peptide binding. hit rate 0.56% among 390,000. Potency, µM (titrated, usually from 114 µM), for the others: top-dose activity change, negative = inhibition, most hits filed as inhibitors; note: nearly all actives have a fitted effect of over 70% in size
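Compound inhibition of the preformed complex between 50 nM HP1-beta and 50 nM biotinylated H3K9me3 peptide was read by AlphaScreen. Buffer was PBS pH 7.4 with 0.01% Tween-20. Incubations ran 30 min at room temperature, with 10 ug/mL donor/acceptor beads.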
Active calls of the source: *; ? = inconclusive; . = no result shown; [ ] = remark or other dose. Hits are enriched below; roughly 12% of the tested compounds scored in any of these assays. Calls come from the whole dose curve; as a rule, active = well fitted curve in the direction sought with a large enough effect; inconclusive = small, poorly fitted or top-dose-only effect, or another doubt; inactive = no such curve, though single readings can be large; an effect the other way counts as inactive or inconclusive. Potency is the fitted concentration of half-maximal effect.

SMILES	Sfp inh	PLK1 PBD block	G9a block	JMJD2A Tudor	BAZ2B inh	HP1b binding inh
Clc1ccc(-c2nnnn2-c2ccc(Cl)cc2)cc1	15.5%	-6.8%	-2.4%	24.5%	9.9%	54.8%
CCN(CC)C(=O)C1CCCN(Cc2ccc(OC)c(C)c2C)C1 (stereo unspecified)	50.1µM*	-5.4%	?	1.58µM*	70.8µM*	?
COCCNc1nnc(SCC(=O)Nc2sc3c(c2C(=O)c2ccccc2)CCCC3)s1	?	-17.9%	44.7µM*	?	?	?
Cc1cccc(OCCCCCn2ccnc2)c1	4.4%	3.6%	31.6µM*	3.16µM*	50.1µM*	?
Cc1ccc(NS(=O)(=O)c2ccc(NC(=O)C(C)Sc3ccc(Cl)cc3)cc2)c(C)c1 (stereo unspecified)	46.1%	29.9µM*	-7.7%[59 µM]	-34.7%	9.5%	-1.9%
COc1ccc(S(=O)(=O)N2CCCC2C(=O)Nc2nnc(-c3cccnc3)s2)cc1 (stereo unspecified)	-7.1%	26.7µM*	3.55µM*	-26.2%	-8.0%	-25.8%
O=C(COc1ccccc1[N+](=O)[O-])NCCC1=CCCCC1	-5.3%	-15.7%	-10.5%[12.7 µM]	-17.0%	-27.3%	13.7%
Cc1[nH]c2ccc(C(=O)NCCCN3CCCCCC3)cc2c1C	-12.9%	-17.2%	?	?	-33.9%	13.4%
CCOc1ccc2c(c1)C(NC(C)=O)C(=O)N2CCN1CCOCC1 (stereo unspecified)	?	21.2µM*	15.8µM*	14.1µM*	10µM*	22.1%
O=C(COC(=O)c1ccc(NS(=O)(=O)c2cccs2)cc1)NCc1ccco1	35.5µM*	?	?	-29.4%[11.4 µM]	31.6µM*	-21.3%
CC(=C\c1ccccc1)/C=C1/SC(=S)N(C(C(=O)O)C(C)C)C1=O (stereo unspecified)	-6.5%	29.9µM*	35.5µM*	?	70.8µM*	?
Cc1ccc(-n2[nH]c(=O)c3cccnc32)cc1	18.0%	-7.2%	?	-11.1%	-5.7%	14.7%
CC1(C)CC(=O)C(N=Nc2cccnc2)=C(O)C1	-19.8%	-7.8%	?	35.5µM*	-5.8%	3.7%
COc1ccc(-c2nc(CS(=O)CC(=O)NCCc3ccc(OC)c(OC)c3)c(C)o2)cc1 (stereo unspecified)	4.4%	-13.7%	19.0%	-16.8%	-9.9%	50.1%
O=C(COc1cccc2ccccc12)NNC(=O)c1cccs1	5.2%	2.6%	43.7%[12.7 µM]	-4.1%	3.2%	34.1%
O=C(NC(CO)(CO)CO)[C@@H]1CCCN1S(=O)(=O)c1cccc2cccnc12	.	-2.4%	21.9%[2.33 µM]	-2.8%	-2.9%	47.7%
Cc1ccc(S(=O)(=O)NC2OC(=O)C(Cl)=C2Cl)cc1 (stereo unspecified)	-1.6%	-24.5%	?	-8.9%	79.4µM*	26.5%
COCCn1c(N)c(N(Cc2ccccc2)C(=O)c2cc(=O)[nH]c3ccccc23)c(=O)[nH]c1=O	.	-6.4%	.	-9.7%	.	13.1%
CCOC(=O)CCN1C(=O)[C@H]2[C@H]3[C@H](O)[C@H](O)C/C(=N/NC(=O)OCc4ccccc4)[C@@H]3CC[C@@H]2C1=O	24.8%	.	.	.	.	.
O=c1cc(CN2CCc3ccccc32)nc2sccn12	-7.0%	-11.1%	31.6µM*	17.8µM*	-4.6%	?
COc1ccc(CN2CCCC(C(=O)N3CCCCC3)C2)c(OC)c1 (stereo unspecified)	-18.2%	29.9µM*	.	?	-26.7%	-12.9%
COC(=O)c1sc2nc3c(cc2c1N)C(=O)CC(C)(C)C3	17.6%	-3.7%	?	-24.4%	-3.2%	38.4%
COc1ccc2c(c1)c1ncnc(N3CCN(Cc4ccc5c(c4)OCO5)CC3)c1n2C	-1.7%	.	-43.0%[59 µM]	.	0.3%	.
COC(=O)c1c(-c2cccs2)csc1NC(=O)COc1ccc(C)cc1	.	.	?	-1.7%	-12.7%	-7.3%
O=[N+]([O-])c1ccccc1Sc1nccn1Cc1ccccc1	11.2%	1.6%	50.1µM*	?	?	0.1%
SMILES	Sfp inh	PLK1 PBD block	G9a block	JMJD2A Tudor	BAZ2B inh	HP1b binding inh
CN(c1ccccc1)c1nc(C#N)nc(N2CCOCC2)n1	.	.	.	1.5%[57.1 µM]	.	32.5%[57 µM]
Cc1ccc(-n2c(=O)c3sc4ccccc4c3n(CC(=O)NC3CCCC3)c2=O)cc1C	.	.	-0.1%[59 µM]	3.3%	-1.9%	47.2%
Cc1nc(NC(=O)CSc2cc(C)c3ccccc3n2)c(Cl)cc1Cl	?	?	44.7µM*	-27.2%	0.0%	21.7%
COc1ccc(C(CNC(=O)COc2ccc(Cl)c(C)c2)N2CCOCC2)cc1 (stereo unspecified)	.	.	-23.7%[59 µM]	-18.9%	-12.4%	33.5%
c1coc(-c2ccc3nncn3c2)c1	.	15µM*	.	.	.	.
Cc1cc(NC(=O)c2ccco2)ccc1NC(=O)c1ccco1	14.0%	-13.0%	4.2%	-11.0%	-10.8%	36.9%
CSc1ccccc1NC(=O)C1=CC(c2ccc(C)cc2)=NS(=O)(=O)N1C	18.3%	-8.3%	79.4µM*	-34.5%	?	15.9%
O=C(NN=C1CCCCC1)c1ccccc1OCc1ccc(F)cc1	0.5%	-3.5%	27.9%[59 µM]	-1.4%	6.7%	38.6%
CCCCCn1c(=O)c(C(=O)c2ccccc2)nc2ccccc21	9.1%	0.8%	-15.2%[59 µM]	-20.8%	-1.3%[57.1 µM]	-2.4%
O=C(COC(=O)CCc1nc2ccccc2s1)Nc1cccc(S(=O)(=O)N2CCOCC2)c1	-7.2%	0.3%	?	-3.2%	9.1%	16.2%
O=C(Nc1ccncc1)c1ccccc1F	?	26.7µM*	-3.5%	-5.3%[11.4 µM]	-18.2%	4.2%
CCCn1c(=O)c(C(=O)OCC)c(O)c2cc(Br)ccc21	8.4%	-12.9%	?	-20.1%	-8.1%	31.3%
Cc1nc2ccccc2n2c(O)c(CC(=O)O)cc12	10.1%	23.8µM*	?	?	-16.7%	-19.7%
CCc1ccc(NC(=O)[C@H](C)NC(=O)C2CCN(C(=O)[C@@H](N)CC(C)C)CC2)cc1	0.8%	-10.2%	?	-6.4%	-9.0%	24.9%

Source: PubChem BioAssay (National Center for Advancing Translational Sciences (NCATS))
